# In the library only some 9.5% were active in any assay of this set; here they are far more common.
# NPSR antagonist – blocks cAMP signaling of the human neuropeptide S receptor; Potency, µM (titrated, usually from 38.3 µM), for the others: at the highest dose activity change, negative = inhibition, most hits filed as inhibitors; CHO-NPSR cells, cAMP TR-FRET, antagonist mode; hit rate 1% among 220,000; Q6W5P4; AID 1461; note: nearly all actives have a fitted effect of over 50% in size
# Target sequence (Q6W5P4 whole entry, looked up): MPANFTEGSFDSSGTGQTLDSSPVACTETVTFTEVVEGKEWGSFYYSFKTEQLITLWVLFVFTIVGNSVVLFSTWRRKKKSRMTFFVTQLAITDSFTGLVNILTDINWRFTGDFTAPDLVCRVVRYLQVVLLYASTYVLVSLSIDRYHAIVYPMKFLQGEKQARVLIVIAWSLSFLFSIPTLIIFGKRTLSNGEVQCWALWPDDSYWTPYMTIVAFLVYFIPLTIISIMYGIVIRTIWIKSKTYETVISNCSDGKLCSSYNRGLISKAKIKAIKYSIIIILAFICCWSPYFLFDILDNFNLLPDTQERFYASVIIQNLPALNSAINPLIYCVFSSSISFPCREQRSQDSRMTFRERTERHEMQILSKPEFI
# HPGD inh – blocks human HPGD enzyme activity. AID 894. Potency, µM, for inactives: at the highest dose activity change, negative = inhibition, most hits filed as inhibitors. purified HPGD, NADH fluorescence kinetic, PGE2 substrate. P15428. hit rate 4.3% among 150,000; active = well fitted inhibition curve with a large enough effect, not every such curve was filed as active; inconclusive = small, poorly fitted or top-dose-only effect, or another doubt; inactive = no such curve, though single readings can be large or run the other way
#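 20 nM HPGD preincubated 15 min at room temperature with compound in 50 mM Tris-HCl pH 8, 0.01% Tween 20. Started with 1 mM NAD+ and 30 uM prostaglandin E2; NADH fluorescence (360/450 nm) read 5 times over 30-s intervals, last minus first.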
# Tau fluor cs – counter-screen for tau fibril formation inhibitors | tau K18 P301L Alexa594 fluorescence, heparin fibrillization | hit rate 0.93% among 280,000 | Potency, µM (doses to about 57.7 µM), without a hit: top-dose activity change, negative = decrease | AID 1463; note: nearly all actives have a fitted effect of over 55% in size
#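 Human K18 P301L tau (15 uM unlabeled plus 0.24 uM Alexa 594-labeled, final) in 100 mM sodium acetate pH 7 was mixed with compound and 20 uM heparin and incubated 6 hr at 37 C.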
# Tau ThT inhib – inhibitors of human tau fibril formation, thioflavin T binding | P10636 | recombinant tau K18 P301L (four-repeat tau fragment), heparin-induced fibrillization, ThT fluorescence | Potency, µM (titrated, usually from 57.4 µM), for inactives: top-dose activity, negative = inhibition, usual class: inhibitors | hit rate 2.1% among 270,000; note: nearly all actives have a fitted effect of over 55% in size
# Target sequence (P10636 561-689 P618L limits assumed): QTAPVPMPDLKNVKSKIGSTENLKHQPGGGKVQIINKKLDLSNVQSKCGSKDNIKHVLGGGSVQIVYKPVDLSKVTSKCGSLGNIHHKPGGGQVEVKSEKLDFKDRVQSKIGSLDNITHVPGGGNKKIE
#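 Tau K18 P301L fragment (15 uM unlabeled plus 0.24 uM Alexa 594-labeled) in 100 mM sodium acetate pH 7 with compound, fibrillization induced by 20 uM heparin for 6 hr at 37 C. Thioflavin T (30 uM) added, fluorescence read after 1 hr (ex 450, em 510 nm).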
# Tau fibril FP – tau fibrillization inhibition (FP). P10636. K18 P301L tau heparin fibrillization, Alexa594 FP, 6 h. Potency, µM (highest dose often 57.7 µM), for inactives: top-dose activity, negative = inhibition, hits mostly inhibitors. hit rate 0.39% among 280,000. AID 1468; note: nearly all actives have a fitted effect of over 55% in size
#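 Human K18 P301L fragment (15 uM unlabeled plus 0.24 uM Alexa 594-labeled) in 100 mM sodium acetate pH 7 with compound, aggregation induced by 20 uM heparin for 6 hr at 37 C. ThT (30 uM) added for 1 hr, then Alexa 594 FP read.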
# ALDH1A1 block – inhibitors of human aldehyde dehydrogenase 1A1. P00352. Purified ALDH1A1, NADH fluorescence, propionaldehyde substrate. Potency, µM (highest dose often 75.3 µM), without a hit: at the top dose activity, negative = inhibition, hits mostly inhibitors. hit rate 7.3% among 220,000; active = well fitted inhibition curve with a large enough effect, not every such curve was filed as active; inconclusive = small, poorly fitted or top-dose-only effect, or another doubt; inactive = no such curve, though single readings can be large or run the other way;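 note: plate controls were no enzyme wells and a reference inhibitor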
# An asterisk follows results filed as active; ? = inconclusive; . = no result given; [ ] = another dose, or the depositor's remark. Unless noted, calls come from the whole dose curve; as a rule, active = well fitted curve in the direction sought with a large enough effect; inconclusive = small, poorly fitted or top-dose-only effect, or another doubt; inactive = no such curve, though single readings can be large; an effect the other way counts as inactive or inconclusive. Unless noted, % is set by controls: 0 for no effect and ±100 for the full control effect; potency is the fitted concentration of half-maximal effect.
SMILES,NPSR antagonist,HPGD inh,Tau fluor cs,Tau ThT inhib,Tau fibril FP,ALDH1A1 block
CCOc1cc(C(=O)N/N=C(\C)Cc2ccc(OC)cc2)cc(OCC)c1OCC,16%,-10%,-1%,-7%,4%,2%
Cc1ccc(-c2noc(C3CCCN(S(=O)(=O)c4ccc(S(=O)(=O)N(C)C)cc4)C3)n2)o1 (centres undefined),?,-12%,2%,4%,?,25µM*
N=c1sccn1CC(=O)Nc1ccccc1-c1ccccc1,-7%[46.1 µM],-7%,-10%,-18%,-2%,?
COc1ccc(C2C(C(=O)O)CCC(=O)N2c2ccc(OC)cc2)cc1 (centres undefined),2%[46.1 µM],2%,-5%,-2%,-1%,0%
Cc1cc(N=Cc2c(CO)cnc(C)c2O)c(N=Cc2c(CO)cnc(C)c2O)cc1C.[Zn],.,-10%,.,.,.,-14%[13.5 µM]
Cc1cccc(N2CCn3c2nc2c3c(=O)n(C/C=C/c3ccccc3)c(=O)n2C)c1,.,.,-2%,-1%,-3%,.
O=C1NN(c2ccccc2)C(=O)/C1=C/c1coc2ccccc2c1=O,-15%,?,9%,11%,-1%,9%
CC(C)(C)C(=O)[C@@H]1[C@@H]2C(=O)N(c3ccc4c(c3)OCCO4)C(=O)[C@@H]2C2c3ccccc3C=CN21 (some centres undefined),-16%[46.1 µM],?,?,28µM*,?,?
O=[N+]([O-])c1ccc(CCNc2cccc3ccccc23)c([N+](=O)[O-])c1,-3%,-20%,?,?,10%,?
COc1cc(OC)c(NS(=O)(=O)c2c(C)nc3sc(C)cn3c2=O)cc1Cl,.,.,-14%,-1%,-10%,.
COc1cc(S(=O)(=O)N2CCN(C(=O)c3ccccc3)CC2)c(OC)cc1Br,12%,.,2%,-1%,6%[2.34 µM],-10%
COc1ccc(-c2[nH]c(-c3ccc(C)cc3)nc2SCC(=O)Nc2nccs2)cc1,-11%,-9%,18µM*[quencher],?,?,1%
O=C(C1CCN(C2CC(=O)N(c3cccc(Cl)c3)C2=O)CC1)N1CCCC1 (centres undefined),-7%[46.1 µM],-20%,-8%,-10%,0%,3.2µM*
CCCCC(=O)Nc1cccc(-c2cn3ccccc3n2)c1,-2%[46.1 µM],.,-9%,-4%,?,28µM*
COc1ccc(NC(=O)c2sc(SCc3ccccc3)nc2N)cc1,-30%[46.1 µM],?,?,?,11%,13µM*
NC(=O)C1CCN(CC(=O)Nc2cccc(C(=O)Nc3cccc(C(F)(F)F)c3)c2)CC1,13%,-15%,-4%,0%,1%,26%
CC1(CCc2ccccc2)NC(=S)N(c2ccc(Cl)cc2)N1 (centres undefined),-28%,1µM*,?,?,7%,7.1µM*
CC(=O)Nc1ccc(-c2csc(Nc3cccc(C)n3)n2)cc1,-6%,.,20µM*[quencher],?,8%,0%
Cc1ccc(OCC(=O)N2CCN(c3nnc(-c4ccc(C)cc4)c4ccccc34)CC2)cc1,?,-16%,-8%,?,9%,14µM*
CN(C)c1ccc(N=Nc2ccccc2C(=O)OCC(=O)Nc2ccccc2C(F)(F)F)cc1,-14%,-9%,?,5µM*,?,3%
CC1(OC(=O)c2cccs2)C(=O)C=C2C=C(c3ccsc3)OC=C2C1=O (centres undefined),.,0%,-4%,-2%,?,13%
O=C(c1ccc(S(=O)(=O)c2ccccc2)cc1)N1CCc2ccccc2C1,-7%,18µM*,-5%,-4%,8%,-15%
CCN(CC)c1ccc(/C=C/c2cc(-c3ccccc3)c3ccccc3n2)cc1,58%,.,?,1%,1%,11µM*
COc1cccc(/C=C(/C#N)c2ccc(F)cc2)c1OCc1cccc(C(=O)O)c1,-14%,?,4%,8%,7%,13µM*
COc1ccc(-c2nnc(SCC(=O)N3CCc4ccccc4C3)o2)cc1,?,?,-18%,?,-1%,?
SMILES,NPSR antagonist,HPGD inh,Tau fluor cs,Tau ThT inhib,Tau fibril FP,ALDH1A1 block
COc1cccc(C(c2c(O)nc(SC)n(C)c2=O)c2c(O)nc(SC)n(C)c2=O)c1,-3%[46.1 µM],-3%,-17%,13µM*,?,1%
COc1cccc(Nc2ncc3nc(-c4ccc(F)cc4)c(=O)n(CCC#N)c3n2)c1,.,-9%,.,.,.,2%
COC(=O)c1ccccc1NC(=O)CN1CCN(c2ccccn2)CC1,0%,.,-4%,-2%,-10%,4%
O=C(NNC(=S)Nc1ccc(Cl)c(Cl)c1)c1cccc([N+](=O)[O-])c1,-1%,.,1.8µM*[quencher],.,?,.
COP(=O)(OC)C(Nc1ccc(C)cc1)c1ccc([N+](=O)[O-])cc1 (centres undefined),11%,-3%,-6%,-12%,11%,?
Cc1c(F)cccc1NS(=O)(=O)c1cccs1,.,.,-10%,-14%,-9%,.
COc1ccccc1Oc1ccccc1[N+](=O)[O-],-6%[7.67 µM],.,-8%,-1%,-9%,.
CC(C)N(Cc1nccn1C)C(=O)CC1C(=O)NCCN1Cc1ccccc1C(F)(F)F (centres undefined),-30%,.,-7%,?,-5%,40µM*
Cc1nc2oc(C(=O)c3ccccc3)c(N)c2c2c1COC(C)(C)C2,-9%[46.1 µM],-12%,-3%,-16%,2%,14µM*
CN(C)c1ccc(N=Nc2ccccc2C(=O)OCC(=O)N2CCCCCC2)cc1,-17%,-16%,-21%,8.9µM*,13%,-12%
CCCC(CCC)C(=O)Nc1ccc2c(c1)N(C(=O)CCN1CCN(C)CC1)c1ccccc1CC2,2%,.,-7%,-7%,8%,3%
O=C(O)c1ccc(NC2=C(N3CCOCC3)C(=O)c3ccccc3C2=O)cc1,-38%,-12%,?,18µM*,?,19µM*
COc1ccc(OCCSCc2nnc(NC(=O)Nc3ccc(Cl)cc3)s2)cc1,17%,-5%,-23%,1%,28µM*,-1%
COc1ccc(OC)c(NC(=O)c2ccc3nc(-c4ccccc4)c(-c4ccccc4)nc3c2)c1,-7%,-11%,-27%,-17%,9%,10µM*
O=C(CSc1nnnn1-c1cccc2c1CCCC2)N1CCCCC1,-1%[46.1 µM],?,-3%,-13%,6%,32µM*
O=C(CN1CCN(S(=O)(=O)c2cc(Cl)ccc2Cl)CC1)Nc1cccc(F)c1,.,.,-25%,-2%,-2%,.
CCN(CC)C(=O)c1ccc(/C=C/c2c[nH]c3ccccc23)[n+](C)c1,-35%,-7%,2%,-18%,-3%,-9%
COc1ccc2nc3c(c([Si](C)(C)C(C)(C)C)c2c1)Cn1c-3cccc1=O,.,?,?,?,-12%,22µM*
Brc1ccc(-c2csc(NC3=NCCCCC3)n2)cc1,-13%[46.1 µM],-6%,-1%,-18%,4%,-2%

# Source: PubChem BioAssay
